Here are results for 49 molecules from PubChem BioAssay AID686979 (National Center for Advancing Translational Sciences (NCATS), 2013).

Molecules are shown by their SMILES. Where “and” joins values, the source holds several entries; their conditions need not be identical. Identical values can stand only once. About 50,000 (12%) of roughly 420,000 compounds were called active. A call without a number means that no potency is given here. Roughly 26% stayed inconclusive and do not appear here. Calls follow the shape of the dose curve; as a rule, active = well fitted inhibition curve with a large enough effect; inconclusive = small, poorly fitted or top-dose-only effect; inactive = flat fitted curve, though single readings scatter. Many of the other results were omitted from the sample, so actives are more common in it than they were.
Potency is read from the fitted curve at half-maximal effect.

This experiment can be described thus: qHTS for Inhibitors of human tyrosyl-DNA phosphodiesterase 1 (TDP1): qHTS in cells in presence of CPT. Also: nearly all actives have a fitted effect of over 55% in size. The note with it: chicken DT40 Tdp1-/-;hTDP1 cells + 20 nM CPT, ATP luminescence, 48 h; series mostly up to 46.2 µM. An excerpt: Human tyrosyl-DNA phosphodiesterase 1 (TDP1) is a novel repair gene, and we propose to use it as a new target for anticancer drug development. TDP1 is not an essential protein, but under treatment with topoisomerase I poison (camptothecin: CPT), TDP1 works as a critical factor for cell survival. To directly identify novel TDP1 inhibitors active in a cellular environment, we have knocked-out the Tdp1 gene in chicken DT40 cells (Tdp1-/-) and generated a complemented counterpart cells that contains a stable transfection of the human TDP1 gene (Tdp1-/-;hTDP1 cells). For the primary screen, Tdp1-/-;hTDP1 cells will be exposed to small molecules in the presence or absence of CPT, and their growth kinetics will be evaluated after 48 hours by measuring ATP activity. […] The hit compounds will then be evaluated in the presence or absence of CPT using Tdp1-/- cells. […] In tertiary assays, biochemical gel-based assays will be used to assess whether the hit compounds specifically target TDP1. To this end, we have screened this cell line against the MLSMR in two primary screens. In one screen we add CPT and in the other we screen in the absence of CPT; this AID represents the screen where CPT was present. NIH Chemical Genomics Center [NCGC] NIH Molecular Libraries Probe Centers Network [MLPCN] MLPCN Grant: MH095538 Assay Submitter (PI): Yves Pommier, NCI
DT40-hTDP1 cells with 20 nM Camptothecin (add 20 microL of 1 mM CPT stock in 1 L of cell culture medium) were dispensed at 400 cells/5microL/well in tissue culture treated 1536-well white wall/solid bottom assay plates (Greiner Bio-One North America, NC, U.S.A.) using a Multidrop Combi 8 channel dispenser (Thermo Fisher, Waltham, MA, USA). 23 nL compounds and controls were transferred using the pin tool (Kalypsys, San Diego, CA, USA) to the assay plates. The assay plates were then incubated at 37 masculineC for a minimum 48 hr. Three microL of Cell Titer Glo solution was added to the plates and incubated at RT in dark for 30 min. Luminescence was read using ViewLux (Perkin Elmer) with 1 sec exposure slow speed, high gain and 2x binning.
As to `COc1cc(C2c3cc4c(cc3C(O)C3COC(=O)C23)OCO4)cc(OC)c1OC` (centres undefined), the Potency was 44.7 nM (active) and 13 nM (active).
The same measure, in the same setting: the same measure for `O=c1[nH]c(=S)n(C2CC2)c(O)c1/C=N/N1CCOCC1`: “inactive”.
As for `COC([CH2][Hg])CNC(=O)c1ccccc1OCC(=O)O` (centres undefined), the Potency was 1.06 µM (active).
On to `O=c1oc2ccccc2c(O)c1C(c1ccccc1O)c1c(O)c2ccccc2oc1=O`, for which the activity change, negative = growth inhibition is 8.57% [at 9.04 µM] (inactive).
For `COC(=O)CN1C(=O)C2(C(C(=O)OC)=C(N)Oc3ccccc32)C2=C1CC(C)(C)CC2=O` (centres undefined), the Potency entry is “inactive”.
Consider `COc1ccccc1NC(=O)N1C[C@@H]2C[C@@H](C1)c1cccc(=O)n1C2`, for which the Potency result was “inactive”.
Still for that read-out and setting: next, `Cc1ccc(OC(=O)N(C)C[C@@H]2OCc3cnnn3CCCC(=O)N([C@H](C)CO)C[C@@H]2C)cc1`: “inactive”; `COC1=CC=C2[C@H]3Cc4ccc(OC)c5c4[C@@]2(CCN3C)C1O5` (some centres undefined): “inactive”; `CN(C)S(=O)(=O)c1cc(C(=O)N2CCC(C(=O)O)(c3ccccc3)CC2)ccc1Cl`: “inactive”.
The same measure, in the same setting: next, `CC(=CCOc1ccc2ccc(=O)oc2c1)C1=CC(=O)C(C)(C)O1`: 5.8 µM (active); `CNC(=O)N(C)c1nnc(C(C)(C)C)s1`: “inactive”.
Consider `COC1=C[C@]23CCCN2CCc2cc4c(cc2[C@@H]3[C@@H]1O)OCO4`, for which the activity change, negative = growth inhibition is -3.38% [at 9.04 µM] (inactive).
With `CCC(C)(O)C(=O)OC1C(=O)OC2CC3C(C)=CC(=O)C(O)C3(C)C3C4(O)OCC23C1C(C)C4O` (centres undefined), the Potency is 0.116 µM (active).
Same read-out and setting: next, `C=CCN1C(=O)C2(C(C(=O)OCC)=C(N)Oc3c2c(=O)oc2ccccc32)c2ccccc21` (centres undefined): “inactive”.
As to `CC(=NCC1CCCO1)c1c(O)n(-c2ccccc2)c(=O)[nH]c1=O` (centres undefined), the Potency entry was “inactive”.
Still for that read-out and setting: the same measure for `CCOP(=S)(OCC)SCOC(=O)NCC(=O)OC`: “inactive”; for `O=c1c2ccccc2[nH]c(=S)n1-c1cccc(Cl)c1`: “inactive”.
For the molecule `CC[N+]1(C)CCCC(OC(=O)C(O)(c2ccccc2)c2ccccc2)C1` (centres undefined), the Potency result is “inactive”.
Take `CCN(N=Nc1nonc1OC)c1nonc1OC`: the Potency result is “inactive”.
Still for that read-out and setting: the same measure for `CCN(CC)C(=O)c1ccc(NC(=O)c2cc(-n3cnnc3)ccc2Cl)cc1`: “inactive”; for `CCc1ccc(N(CC)C(=O)CCn2cnc3onc(-c4ccc(F)cc4)c3c2=O)cc1`: 16.4 µM (active); for `Cc1ccccc1N1C(=O)NC(=O)/C(=C\c2cc(C)n(C)c2C)C1=O`: “inactive”.
The same measure, in the same setting: next, `OC1/C(=C/c2ccc(C(F)(F)F)cc2)N2CCC1CC2` (centres undefined): “inactive”; `Cc1ccc(Cn2c(C)c3cnn(CC(=O)N4CCC5(CC4)OCCO5)c(=O)c3c2C)cc1`: 20.6 µM (active).
The same measure, in the same setting: the same measure for `C[C@]12CCC3C(CC[C@H]4C[C@@H](O)CC[C@]34C)C1CC[C@@H]2O` (some centres undefined): “inactive”; for `CN1[C@@H]2CC[C@H]1CC(OC(=O)c1cc(Cl)cc(Cl)c1)C2` (some centres undefined): 18.8 µM (active); for `CNC(=O)Nc1ccc(C(O)(C(=O)OC)C(F)(F)F)cc1` (centres undefined): “inactive”.
Regarding `CN1CCc2cc3c(cc2[C@H]1[C@@H]1OC(=O)c2c1ccc1c2OCO1)OCO3`, the Potency entry is “inactive”.
The same measure, in the same setting: the same measure for `Cc1nc2ccccc2c(=O)n1-c1ccc(Cl)cc1Cl`: 13 µM (active).
`CCOCCc1c(O)[nH]c(=S)[nH]c1=O`: the Potency result was “inactive”.
Still for that read-out and setting: next, `CC1=C2C(=O)C3C(CC=C4CC(OC5OC(O)C(O)C(O)C5CO)CCC43C)C2CCC12OC1CC(C)CNC1C2C` (centres undefined): “inactive”.
The same measure, in the same setting: the same measure for `CC(=O)c1c(O)n(C2CCCCCC2)c(=O)[nH]c1=O`: 18.4 µM (active); for `Cc1cc2n(n1)C(c1cc(C(C)(C)C)c(O)cc1O)Nc1ccccc1-2` (centres undefined): 14.6 µM (active).
Still for that read-out and setting: next, `CC(=O)Nc1ccc(C(=O)C(Cc2ccccc2)N(C)C)cc1` (centres undefined): “inactive”; `CCCC(C)n1[nH]c(=O)c2c1NC(=O)CSC2c1ccc(OC)c(OC)c1` (centres undefined): “inactive”; `CC1CC=CCC12C(=O)NC(=S)NC2=O` (centres undefined): “inactive”.
For `CN(C)CC1Oc2ccccc2OC1(O)c1ccccc1` (centres undefined), the Potency was 2.06 µM (active).
With `c1csc(CN2CC3(CCNCC3)C2)n1`, the Potency result was “inactive”.
For the molecule `COc1cccc(OC)c1C(=O)NC(=S)N1C[C@H]2C[C@H](C1)c1cccc(=O)n1C2`, the Potency result is “inactive”.
Still for that read-out and setting: next, `c1ccc2sc(N3CCNCC3)nc2c1`: “inactive”; `NCC(O)c1ccc(O)cc1` (centres undefined): “inactive”.
On to `COc1cc([C@@H]2c3cc4c(cc3[C@H](OC(C)=O)[C@H]3COC(=O)[C@H]23)OCO4)cc(OC)c1OC`, for which the Potency is 0.0794 µM (active).
On the same count and under the same terms, next, `COc1c(O)ccc2c1-c1c3c(cc4c1C(C2)N(C)CC4)OCO3` (centres undefined): “inactive”; `C=C(C)C1(CCCC)C(=O)NC(=S)NC1=O`: “inactive”; `COc1cc2[nH]c(C)c(CCN3CCN(c4ccccc4)CC3)c2cc1OC`: 7.94 µM (active).
Same read-out and setting: the same measure for `O=[N+]([O-])c1cnc2ccc3ccccc3c2c1`: “inactive”; for `c1ccc(C(CN2CCCCC2)c2ccccc2)cc1`: “inactive”.
Still for that read-out and setting: next, `Cc1cccc2c3c(ccc12)C1=C(C(=O)C3=O)C(C)CO1` (centres undefined): 4.11 µM (active); `O=C(O)CCn1cc(C=C2C(=O)NC(=S)NC2=O)c(-c2cccc(Br)c2)n1`: “inactive”.
